Data: PubChem BioAssay (EPA / NIEHS)
“And” between values parts separate entries of the source, which are not always exact repeats. Identical values can stand only once. The source made the active and inactive calls. The calls were made as follows: active = hit-call score of the fitted dose curve at least 0.9, where 1 is the maximum; inactive = score below 0.9.

Each compound was assayed on Interleukin-8 (IL8), CXCL8 (gene 3576) (assay: BSK_SAg_IL8: BioMAP Diversity Plus: SAg Assay for Interleukin-8 (IL8) Biomarker Activity (AID 2283094)). Conditions: primary human HUVEC with PBMC; actives raise or lower the signal.
Experimental: BSK_SAg is a cell-based, multiplexed-readout assay that uses umbilical vein endothelium and peripheral blood mononuclear cells, a human vascular primary cell co-culture, with measurements taken at 24 hours after chemical dosing in a 96-well plate.BSK_SAg_IL8 is an assay component measured in the BSK_SAg assay. It measures IL-8 antibody related to regulation of gene expression using ELISA technology.Data from the assay component BSK_SAg_IL8 was analyzed into 1 assay endpoint. This assay endpoint, BSK_SAg_IL8, was analyzed with bidirectional fitting relative to DMSO as the negative control and baseline of activity. Using a type of binding reporter, gain or loss-of-signal activity can be used to understand changes in the signaling as they relate to the gene CXCL8. Furthermore, this assay endpoint can be referred to as a primary readout, because this assay has produced multiple assay endpoints where this one serves a signaling function. To generalize the intended target to other relatable targets, this assay endpoint is annotated to the cytokine intended target family, where the subfamily is interleukins.
The levels of cell surface (or secreted, indicated by the prefix "s") biomarker endpoints were measured by ELISA. Overt cytotoxicity to cells in confluent adherent cultures (all systems other than the BT system) was assessed by measuring total protein levels using sulforhodamine B (SRB) staining in parallel cultures at the time of biomarker measurements, indicated as SRB endpoints. For proliferation assays for adherent cell types, individual cell types are cultured at sub-confluence and relative cell numbers quantified by SRB staining at time points optimized for each system (48 h: 3C and CASM3C systems; 72 h: BT and HDF3CGF systems; 96 h: SAg system). SRB was performed by staining cells with 0.1% SRB after fixation with 10% TCA and reading wells at 560 nm.Viability and proliferation of PBMC (T cells) was quantified by Alamar Blue reduction for the SAg and BT systems. For PBMC viability (referred to as PBMC Cytotoxicity within the assay endpoint names), cells were plated (75,000/well in a 96-well plate) and then chemical samples added for 1 h before addition of activators, SEB and TSST-1 (20 ng/mL final concentration each). Cells were incubated for 90 h. Then, Alamar Blue (20 uL/well) (Invitrogen, Cat DAL1100) was added for 6 h, and the plates were read with a fluorescence microplate reader at 546/580 nm (excitation/emission). For PBMC proliferation, cells were plated and activated as above but incubated for only 16 h prior to addition of Alamar Blue. Plates were read after 6 h.
For `OC1OC[C@@H](O)[C@H](O)[C@H]1O` (stereo not given in full), the outcome was “inactive”.
`NCCNCCN` was tested, and the outcome was “inactive”.
For `Nc1cc([N+](=O)[O-])ccc1Cl`, the outcome was “inactive”.
`CNC[C@H](O)c1cccc(O)c1` was tested, and the outcome was “inactive”.
`CCCCC(CC)COCCC#N` (stereo not given) was tested, and the AC50 was 0.0801 µM (active).
For `c1ccc2c(c1)c1cccc3ccc4cccc2c4c31`, the outcome was “inactive”.
In the case of `C#C[C@]1(O)CC[C@H]2[C@@H]3CCC4=Cc5oncc5C[C@]4(C)[C@H]3CC[C@@]21C`, the outcome is reported as “inactive”.
`CN(CCOc1ccc(CC2SC(=O)NC2=O)cc1)c1ccccn1` (stereo not given) was tested, and the AC50 was 20 µM (active).
`CCCCC/C=C/C=C/C=O` was tested, and the AC50 was 20 µM (active).
In the case of `O=[N+]([O-])c1cc(C(F)(F)F)ccc1Cl`, the outcome is reported as “inactive”.
`CC(=O)OCCC(C)CC(C)(C)C` (stereo not given) was tested, and the outcome was “inactive”.
For `CC(C)(COC(=O)c1ccccc1)COC(=O)c1ccccc1`, the outcome was “inactive”.
For `CCCCC(CC)COC(=O)/C=C\C(=O)OCC(CC)CCCC` (stereo not given), the outcome was “inactive”.
With `O=C(O)c1cn(C2CC2)c2cc(N3CCNCC3)c(F)cc2c1=O` the outcome was “inactive”.
For `O=C1CCCCCCCCCCCCCCO1`, the outcome was “inactive”.
In the case of `CC(C)c1ccc(C(C)C)cc1`, the outcome is reported as “inactive”.
With `CC(=O)Nc1ccccc1O` the outcome was “inactive”.
`C=CCOC(=O)CCC1CCCCC1` was tested, and the outcome was “inactive”.
With `CCCCCCCCC=O` the outcome was “inactive”.
In the case of `CC(C)Oc1ccccc1O`, the outcome is reported as “inactive”.
With `COC(=O)c1ccc(C)cc1` the outcome was “inactive”.
`CC1CCC(C(C)CS)CC1S` (stereo not given) was tested, and the AC50 was 20 µM (active).
`O=P(c1ccccc1)(c1ccccc1)c1ccccc1` was tested, and the outcome was “inactive”.
In the case of `C=C(C)C(=O)O[C@H]1C[C@@H]2CC[C@@]1(C)C2(C)C`, the AC50 is reported as 35.3 µM (active).
For `O=C1OC2(c3cc(Br)c(O)c(Br)c3Oc3c2cc(Br)c(O)c3Br)c2c(Cl)c(Cl)c(Cl)c(Cl)c21`, the outcome was “inactive”.
In the case of `O=C(O)C[C@H](O)C[C@H](O)/C=C/c1c(C2CC2)nc2ccccc2c1-c1ccc(F)cc1`, the AC50 is reported as 0.0041 µM (active).
For `CCn1c2ccccc2c2cc(N)ccc21`, the AC50 was 0.0208 µM (active).
With `CC[Si](OC(C)=O)(OC(C)=O)OC(C)=O` the outcome was “inactive”.
`N#Cc1ccc(CC(=NNC(=O)Nc2ccc(OC(F)(F)F)cc2)c2cccc(C(F)(F)F)c2)cc1` was tested, and the outcome was “inactive”.
For `O=C(O)c1cn(-c2ccc(F)cc2)c2cc(N3CCNCC3)c(F)cc2c1=O`, the outcome was “inactive”.
In the case of `O=C(O)c1ccc([N+](=O)[O-])cc1`, the outcome is reported as “inactive”.
`Nc1cc([N+](=O)[O-])ccc1O` was tested, and the outcome was “inactive”.
With `Cc1cc(C2(c3cc(C)c(O)cc3C)OS(=O)(=O)c3ccccc32)c(C)cc1O` the outcome was “inactive”.
`C=C[Si](OCC)(OCC)OCC` was tested, and the outcome was “inactive”.
With `CC(=O)O[C@]1(C(C)=O)CC[C@H]2[C@@H]3C[C@H](C)C4=CC(=O)CC[C@]4(C)[C@H]3CC[C@@]21C` the outcome was “inactive”.
With `CCC(=O)OCc1ccccc1` the outcome was “inactive”.
`C[C@H]1C[C@@H]2[C@H]([C@@H](O)C[C@@]3(C)[C@H]2CC[C@]3(O)C(=O)CO)[C@@]2(C)C=CC(=O)C=C12` was tested, and the AC50 was 4.3 µM (active) and 1.37 µM (active).
For `Cc1ccc(O)c(C(C)(C)C)c1`, the AC50 was 32.8 µM (active).
For `BrC1CCC(Br)C(Br)CCC(Br)C(Br)CCC1Br` (stereo not given), the outcome was “inactive”.
With `CCc1c(C)cc(N)c(CC)c1N` the outcome was “inactive”.
